# In PubChem BioAssay (EPA / NIEHS):
# Calls of active or inactive are those of the source. Rule for the calls: active = hit-call score of the fitted dose curve at least 0.9, where 1 is the maximum; inactive = score below 0.9.
# Assays:
# [1] = ATG_GLI_CIS: Attagene CIS-FACTORIAL HepG2 Assay for human Zinc Finger Protein GLI1 (AID 2282945); details: HepG2, Attagene cis-factorial reporter mRNA, GLI element; actives raise or lower the signal
# Summary of the method: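 Bidirectional curve fits relative to DMSO, using reporter mRNA levels from RT-PCR plus capillary electrophoresis. Cells were HepG2 transiently carrying cis-regulated reporter constructs, harvested 24 h after dosing.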
# [2] = biological target: Bile acid receptor (Homo sapiens) (UniProt Q96RI1); experiment: ATG_IR1_CIS: Attagene CIS-FACTORIAL HepG2 Assay for human Nuclear Receptor Subfamily 1 Group H Member 4 (NR1H4), IR1 submotif (AID 2282946); details: IR1 reporter transcription, actives raise or lower the signal
# Summary of the method: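 Cells (human HepG2) carry transiently transfected cis-promoter reporter transcription units. Compounds are incubated 24 h, total RNA is reverse-transcribed and amplified, and labelled fragments are resolved by capillary electrophoresis. Curves use DMSO as baseline.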
# [3] = ATG_GRE_CIS: Attagene CIS-FACTORIAL HepG2 Assay for human Glucocorticoid Response Elements (GRE) (AID 2282947); details: HepG2 GRE cis-reporter, Attagene multiplex mRNA; actives raise or lower the signal
# Summary of the method: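 Transient MRTU transfection of human HepG2 liver cells; cis-regulated reporters report endogenous factors. 24 h dosing → RNA isolation → RT-PCR → 6-FAM primer extension → HpaI cut → CE fragment analysis. Bidirectional fit, DMSO negative control.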
# [4] = ATG_ISRE_CIS: Attagene CIS-FACTORIAL HepG2 Assay for human Interferon Regulatory Factor 1 (IRF1) binding to an Interferon-Stimulated Response Element (ISRE) (AID 2282948); details: HepG2 ISRE cis-reporter (Attagene), mRNA transcription readout; actives raise or lower the signal
# Summary of the method: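 HepG2 cells transiently transfected with multiplexed cis-promoter reporter units; after 24 h compound exposure, reporter mRNA quantified by RT-PCR, FAM labelling, HpaI digestion and capillary electrophoresis. Bidirectional fit versus DMSO baseline.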
# [5] = ATG_M_32_CIS: Attagene CIS-FACTORIAL HepG2 Assay for M32 Transcription Factor (Internal Marker) (AID 2282949); details: HepG2 Attagene cis-factorial M32 reporter, mRNA; actives raise or lower the signal;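 note: background control marker of the multiplexed CIS panel rather than a real target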
# Summary of the method: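 Fluorescent capillary electrophoresis peaks of HpaI-digested, FAM-labelled RT-PCR reporter products give the signal. Source: transiently transfected human liver HepG2 cells, 24 h after chemical dosing; bidirectional fitting against DMSO.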
# [6] = ATG_M_06_CIS: Attagene CIS-FACTORIAL HepG2 Assay for M06 Transcription Factor (Internal Marker) (AID 2282950); details: HepG2 Attagene CIS-FACTORIAL M06 internal marker reporter; actives raise or lower the signal
# Summary of the method: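 One of many multiplexed endpoints: HepG2 reporter mRNA after 24 h dosing, detected by RT-PCR and capillary electrophoresis fluorescence; gain or loss of signal analysed against DMSO.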
# [7] = biological target: Heat shock factor protein 1 (Homo sapiens) (UniProt Q00613); experiment: ATG_HSE_CIS: Attagene CIS-FACTORIAL HepG2 Assay for human Heat Shock Transcription Factor 1 (HSE) (AID 2282953); details: HepG2 HSE cis-reporter, Attagene RNA transcription; actives raise or lower the signal
# Summary of the method: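 Using HepG2 with transfected cis-driven reporter constructs, compound effects on endogenous factor activity are scored as reporter mRNA change at 24 h. Detection: RT-PCR, HpaI digestion, capillary electrophoresis; bidirectional fitting to DMSO.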
# [8] = ATG_MRE_CIS: Attagene CIS-FACTORIAL HepG2 Assay for human Metal Responsive Element (MRE) (AID 2282954); details: HepG2 MRE cis-reporter transcription, Attagene multiplex; actives raise or lower the signal
# Summary of the method: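 Transient MRTU transfection of HepG2 (FuGene 6); 24 h dosing; total RNA → oligo(dT) RT, PCR, 6-FAM primer extension, HpaI cut, CE. Bidirectional fit vs DMSO.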
# [9] = ATG_PBREM_CIS: Attagene CIS-FACTORIAL HepG2 Assay for human Phenobarbital-responsive Enhancer Module (PBREM) (AID 2282955); details: HepG2 PBREM cis-reporter, Attagene multiplexed transcription; actives raise or lower the signal
# Summary of the method: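 HepG2, transient MRTU transfection, 24 h dosing; RNA → oligo(dT) RT → PCR → 6-FAM extension → HpaI → CE. Bidirectional fit vs DMSO.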
# [10] = biological target: Paired box protein Pax-6 (Homo sapiens) (UniProt P26367); experiment: ATG_Pax6_CIS: Attagene CIS-FACTORIAL HepG2 Assay for human Paired Box 6 (PAX6) (AID 2282956); details: HepG2 CIS-FACTORIAL PAX6 reporter transcription, RNA readout; actives raise or lower the signal
# Summary of the method: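 HepG2 cells transiently transfected with multiplexed cis-promoter reporter units (endogenous TF activity) were dosed for 24 h. Reporter mRNA was quantified by RT-PCR, 6-FAM labeling, HpaI digestion and capillary electrophoresis; bidirectional fitting versus DMSO baseline.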
# [11] = ATG_PXRE_CIS: Attagene CIS-FACTORIAL HepG2 Assay for human Pregnane X Receptor Element (PXRE) (AID 2282957); details: HepG2 Attagene CIS-FACTORIAL PXRE reporter, mRNA; actives raise or lower the signal
# Summary of the method: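 HepG2 cells transiently transfected with cis-element-driven multiplexed reporter units; after 24 h chemical exposure, reporter mRNA measured by RT-PCR, 6-FAM labelling, HpaI digestion and capillary electrophoresis. Bidirectional fitting relative to DMSO.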
# [12] = ATG_Sox_CIS: Attagene CIS-FACTORIAL HepG2 Assay for human SRY-box transcription factor (SOX) (AID 2282960); details: HepG2 Attagene cis-factorial SOX reporter, mRNA; actives raise or lower the signal
# Summary of the method: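 Cells were transfected with reporter constructs under cis-regulatory promoters, then exposed to chemicals for 24 h. Reporter transcripts were quantified by fluorescence after RT-PCR and capillary electrophoresis; activity was fitted in both directions against DMSO.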
# [13] = biological target: Signal transducer and activator of transcription 3 (Homo sapiens) (UniProt P40763); experiment: ATG_STAT3_CIS: Attagene CIS-FACTORIAL HepG2 Assay for human Signal Transducer and Activator of Transcription 3 (STAT3) (AID 2282963); details: HepG2, Attagene cis-factorial STAT3 reporter transcription; actives raise or lower the signal
# Summary of the method: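 Endogenous STAT3-responsive cis-element activity was read in transiently transfected HepG2 cells after 24 h treatment. Reporter transcripts were quantified via RT-PCR and capillary electrophoresis, with DMSO as negative control and bidirectional curve fitting.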
# [14] = ATG_TA_CIS: Attagene CIS-FACTORIAL HepG2 Assay for human TA Basal Promoter (AID 2282964); details: HepG2 Attagene CIS-factorial TA basal promoter reporter; actives raise or lower the signal
# Summary of the method: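 Transient MRTU transfection of HepG2 preceded 24 h compound exposure. Reporter mRNA levels were then read by RT-PCR with capillary electrophoresis, and this background-control endpoint was fitted bidirectionally to DMSO.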
# [15] = biological target: Hypoxia-inducible factor 1-alpha (Homo sapiens) (UniProt Q16665); experiment: ATG_HIF1a_CIS: Attagene CIS-FACTORIAL HepG2 Assay for human Hypoxia Inducible Factor 1 (HIF1A) (AID 2282951); details: HepG2 Attagene cis-factorial HIF1a reporter transcription; actives raise or lower the signal
# Summary of the method: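 HepG2, transient cis-reporter library, 24 h dosing. RNA → RT (oligo dT) → PCR → 6-FAM primer extension → HpaI → CE. Bidirectional curve fit vs DMSO.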
# [16] = biological target: Hepatocyte nuclear factor 6 (Homo sapiens) (UniProt Q9UBC0); experiment: ATG_HNF6_CIS: Attagene CIS-FACTORIAL HepG2 Assay for human Hepatocyte Nuclear Factor 6 (HNF6) (AID 2282952); details: HepG2 Attagene cis-factorial HNF6 reporter transcription; actives raise or lower the signal
# Summary of the method: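 HepG2 cells transiently transfected with cis-element-driven multiplexed reporter units measuring endogenous transcription factor activity. After 24 h exposure, reporter mRNA quantified by RT-PCR, FAM-labelled fragments and capillary electrophoresis; bidirectional fitting versus DMSO.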
# [17] = ATG_PPRE_CIS: Attagene CIS-FACTORIAL HepG2 Assay for human Peroxisome Proliferator-activated Response Element (PPRE) (AID 2282958); details: HepG2 PPRE cis-element reporter, Attagene transcription factor profiling; actives raise or lower the signal
# Summary of the method: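 Transcript-level reporter induction in transfected HepG2 cells after 24 h chemical exposure, quantified by fluorescence from RT-PCR products separated by capillary electrophoresis.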
# [18] = ATG_RORE_CIS: Attagene CIS-FACTORIAL HepG2 Assay for human RAR-related Orphan Receptor Element (RORE) (AID 2282959); details: HepG2 Attagene cis-factorial RORE reporter, mRNA; actives raise or lower the signal
# Summary of the method: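 Multiplexed reporter assay measuring mRNA induction from a cis promoter element in transiently transfected HepG2 cells after 24 h treatment. Detection via RT-PCR and capillary electrophoresis fluorescence; DMSO serves as baseline.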
# [19] = biological target: Transcription factor Sp1 (Homo sapiens) (UniProt P08047); experiment: ATG_Sp1_CIS: Attagene CIS-FACTORIAL HepG2 Assay for human Specificity Protein 1 (Sp1) (AID 2282961); details: HepG2 Sp1 cis-reporter transcription, actives raise or lower the signal
# Summary of the method: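 Measures mRNA induction of an Sp1-linked reporter in HepG2 cells 24 h post-dosing. Multiplexed reporters read by RT-PCR and capillary electrophoresis; DMSO serves as negative control and baseline.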
# [20] = ATG_SREBP_CIS: Attagene CIS-FACTORIAL HepG2 Assay for human Sterol Regulatory Element Binding (SREBP) (AID 2282962); details: HepG2 Attagene cis-factorial SREBP reporter, mRNA; actives raise or lower the signal
# Summary of the method: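 HepG2 cells transiently transfected with multiplexed cis-element reporter units report endogenous transcription factor activity. After 24 h of chemical exposure, reporter mRNA was quantified by RT-PCR, 6-FAM labelling, HpaI digestion and capillary electrophoresis; bidirectional fits used DMSO as baseline.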
# Transcription factor Sp1 (Homo sapiens), sequence (P08047 whole entry, looked up): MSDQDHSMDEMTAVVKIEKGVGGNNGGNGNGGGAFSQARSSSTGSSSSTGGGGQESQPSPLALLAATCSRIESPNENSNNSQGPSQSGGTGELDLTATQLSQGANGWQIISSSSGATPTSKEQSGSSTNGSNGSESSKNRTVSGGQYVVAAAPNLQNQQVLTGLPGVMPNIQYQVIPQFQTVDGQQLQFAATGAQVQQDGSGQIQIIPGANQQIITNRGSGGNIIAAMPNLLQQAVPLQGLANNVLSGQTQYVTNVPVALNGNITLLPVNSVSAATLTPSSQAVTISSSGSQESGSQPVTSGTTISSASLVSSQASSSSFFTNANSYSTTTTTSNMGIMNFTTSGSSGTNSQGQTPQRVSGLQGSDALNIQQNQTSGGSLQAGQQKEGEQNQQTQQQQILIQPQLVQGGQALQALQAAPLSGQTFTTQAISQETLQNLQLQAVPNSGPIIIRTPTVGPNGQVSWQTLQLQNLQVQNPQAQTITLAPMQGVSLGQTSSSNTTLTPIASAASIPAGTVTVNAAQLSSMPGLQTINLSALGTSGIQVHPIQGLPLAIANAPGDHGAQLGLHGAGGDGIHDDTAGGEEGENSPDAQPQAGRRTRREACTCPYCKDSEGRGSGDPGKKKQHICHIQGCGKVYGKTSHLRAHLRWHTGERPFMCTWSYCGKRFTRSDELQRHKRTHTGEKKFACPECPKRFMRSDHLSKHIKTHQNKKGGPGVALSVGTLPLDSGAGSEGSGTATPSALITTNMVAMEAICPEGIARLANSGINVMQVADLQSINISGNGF
# Hepatocyte nuclear factor 6 (Homo sapiens), sequence (Q9UBC0 whole entry, looked up, the tested form may be a part): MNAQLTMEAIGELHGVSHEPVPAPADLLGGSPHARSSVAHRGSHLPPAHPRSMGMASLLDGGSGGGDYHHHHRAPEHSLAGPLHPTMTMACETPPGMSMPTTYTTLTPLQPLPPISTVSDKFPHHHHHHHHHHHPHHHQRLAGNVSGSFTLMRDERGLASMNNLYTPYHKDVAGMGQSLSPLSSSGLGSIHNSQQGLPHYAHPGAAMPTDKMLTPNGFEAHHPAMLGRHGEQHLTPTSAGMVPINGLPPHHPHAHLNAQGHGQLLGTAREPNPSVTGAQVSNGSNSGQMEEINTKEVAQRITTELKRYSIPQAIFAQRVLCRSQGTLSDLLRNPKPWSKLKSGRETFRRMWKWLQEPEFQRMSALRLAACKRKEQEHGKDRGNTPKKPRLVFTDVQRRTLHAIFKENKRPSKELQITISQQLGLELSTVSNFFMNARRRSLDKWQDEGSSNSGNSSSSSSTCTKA
# Paired box protein Pax-6 (Homo sapiens), sequence (P26367 whole entry, looked up): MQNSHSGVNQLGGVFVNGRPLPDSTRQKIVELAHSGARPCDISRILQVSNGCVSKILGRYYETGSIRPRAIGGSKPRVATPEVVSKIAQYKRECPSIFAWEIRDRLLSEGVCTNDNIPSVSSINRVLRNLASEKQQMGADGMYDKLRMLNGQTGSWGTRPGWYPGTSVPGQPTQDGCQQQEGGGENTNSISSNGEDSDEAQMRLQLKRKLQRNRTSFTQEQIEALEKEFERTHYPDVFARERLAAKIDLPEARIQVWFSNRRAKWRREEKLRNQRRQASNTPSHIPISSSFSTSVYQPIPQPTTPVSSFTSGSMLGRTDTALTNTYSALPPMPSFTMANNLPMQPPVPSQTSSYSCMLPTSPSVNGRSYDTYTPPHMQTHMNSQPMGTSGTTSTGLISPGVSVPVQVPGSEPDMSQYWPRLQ
# Signal transducer and activator of transcription 3 (Homo sapiens), sequence (P40763 whole entry, looked up): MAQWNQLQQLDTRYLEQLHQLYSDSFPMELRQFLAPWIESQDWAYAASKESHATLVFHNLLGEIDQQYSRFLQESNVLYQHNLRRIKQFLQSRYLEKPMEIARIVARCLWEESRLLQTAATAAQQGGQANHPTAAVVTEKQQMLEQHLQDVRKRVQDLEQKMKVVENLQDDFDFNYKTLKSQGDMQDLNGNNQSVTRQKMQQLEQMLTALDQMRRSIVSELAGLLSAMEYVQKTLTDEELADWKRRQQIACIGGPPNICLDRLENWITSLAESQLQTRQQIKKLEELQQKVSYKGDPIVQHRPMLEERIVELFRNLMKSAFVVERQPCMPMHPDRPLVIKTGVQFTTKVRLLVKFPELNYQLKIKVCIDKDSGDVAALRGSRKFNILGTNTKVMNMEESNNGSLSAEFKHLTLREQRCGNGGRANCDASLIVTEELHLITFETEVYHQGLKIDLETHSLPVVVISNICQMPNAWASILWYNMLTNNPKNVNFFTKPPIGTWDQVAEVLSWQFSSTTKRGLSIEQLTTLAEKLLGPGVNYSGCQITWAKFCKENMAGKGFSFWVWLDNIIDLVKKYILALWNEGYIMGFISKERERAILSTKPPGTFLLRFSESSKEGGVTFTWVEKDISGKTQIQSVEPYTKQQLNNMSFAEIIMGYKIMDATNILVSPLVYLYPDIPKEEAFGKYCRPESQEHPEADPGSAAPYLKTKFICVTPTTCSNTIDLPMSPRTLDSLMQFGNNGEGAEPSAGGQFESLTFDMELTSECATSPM
# Heat shock factor protein 1 (Homo sapiens), sequence (Q00613 whole entry, looked up): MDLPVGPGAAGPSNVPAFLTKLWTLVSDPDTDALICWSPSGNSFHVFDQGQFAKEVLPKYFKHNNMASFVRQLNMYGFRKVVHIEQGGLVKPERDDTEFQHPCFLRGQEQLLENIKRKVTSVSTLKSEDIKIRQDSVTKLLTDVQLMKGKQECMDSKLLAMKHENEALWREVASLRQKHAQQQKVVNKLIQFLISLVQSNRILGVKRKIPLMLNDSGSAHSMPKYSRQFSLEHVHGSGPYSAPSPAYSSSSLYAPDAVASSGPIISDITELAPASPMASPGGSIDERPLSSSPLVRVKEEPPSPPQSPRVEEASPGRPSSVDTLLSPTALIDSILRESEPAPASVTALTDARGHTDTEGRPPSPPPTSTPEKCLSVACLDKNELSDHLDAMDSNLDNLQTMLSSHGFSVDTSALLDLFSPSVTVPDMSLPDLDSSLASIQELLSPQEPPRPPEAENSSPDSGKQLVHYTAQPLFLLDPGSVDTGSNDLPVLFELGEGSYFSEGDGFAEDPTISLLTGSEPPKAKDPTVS
# Hypoxia-inducible factor 1-alpha (Homo sapiens), sequence (Q16665 whole entry, looked up): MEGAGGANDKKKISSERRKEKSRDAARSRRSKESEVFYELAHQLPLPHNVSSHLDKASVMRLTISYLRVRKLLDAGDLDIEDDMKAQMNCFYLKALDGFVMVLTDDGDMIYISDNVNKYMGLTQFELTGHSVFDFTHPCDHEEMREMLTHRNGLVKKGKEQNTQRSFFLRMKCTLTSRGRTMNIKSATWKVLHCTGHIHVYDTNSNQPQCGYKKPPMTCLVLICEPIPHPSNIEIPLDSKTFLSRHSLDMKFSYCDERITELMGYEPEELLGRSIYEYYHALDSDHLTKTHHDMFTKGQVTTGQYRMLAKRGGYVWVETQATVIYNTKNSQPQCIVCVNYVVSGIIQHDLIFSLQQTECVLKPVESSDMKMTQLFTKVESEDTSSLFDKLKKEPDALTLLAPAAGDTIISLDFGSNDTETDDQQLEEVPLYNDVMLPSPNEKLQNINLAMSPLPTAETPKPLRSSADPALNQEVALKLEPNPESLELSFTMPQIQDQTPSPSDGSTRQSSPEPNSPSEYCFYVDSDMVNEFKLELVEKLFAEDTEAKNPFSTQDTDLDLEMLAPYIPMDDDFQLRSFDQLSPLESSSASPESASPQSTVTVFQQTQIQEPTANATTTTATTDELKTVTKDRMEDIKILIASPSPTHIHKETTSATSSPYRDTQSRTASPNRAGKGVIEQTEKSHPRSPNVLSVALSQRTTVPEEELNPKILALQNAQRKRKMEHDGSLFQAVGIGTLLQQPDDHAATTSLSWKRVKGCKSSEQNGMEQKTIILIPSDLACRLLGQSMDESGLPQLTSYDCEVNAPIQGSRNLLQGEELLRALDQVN
# Bile acid receptor (Homo sapiens), sequence (Q96RI1 whole entry, looked up, the tested form may be a part): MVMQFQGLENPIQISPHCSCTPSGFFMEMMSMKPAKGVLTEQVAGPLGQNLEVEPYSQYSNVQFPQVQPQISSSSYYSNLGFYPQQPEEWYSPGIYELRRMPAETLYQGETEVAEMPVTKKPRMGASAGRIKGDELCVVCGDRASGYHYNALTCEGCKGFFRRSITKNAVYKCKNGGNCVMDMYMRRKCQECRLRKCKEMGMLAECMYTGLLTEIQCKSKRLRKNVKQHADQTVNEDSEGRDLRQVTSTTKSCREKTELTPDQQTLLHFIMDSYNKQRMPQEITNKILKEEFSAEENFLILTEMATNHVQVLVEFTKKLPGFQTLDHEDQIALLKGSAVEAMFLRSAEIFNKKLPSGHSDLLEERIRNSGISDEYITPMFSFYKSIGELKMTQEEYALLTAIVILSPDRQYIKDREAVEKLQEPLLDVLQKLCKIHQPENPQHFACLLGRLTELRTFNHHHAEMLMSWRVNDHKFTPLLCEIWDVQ
smiles,measurement,setting,value
O=c1c(O)c(-c2ccc(O)cc2O)oc2cc(O)cc(O)c12,outcome,[1],inactive
same,outcome,[2],inactive
same,outcome,[3],inactive
same,outcome,[4],inactive
same,outcome,[5],inactive
same,outcome,[6],inactive
same,outcome,[7],inactive
same,outcome,[8],inactive
same,outcome,[9],inactive
same,outcome,[10],inactive
same,AC50,[11],26.5 µM (active)
same,outcome,[12],inactive
same,outcome,[13],inactive
same,outcome,[14],inactive
Cc1ccc([N+](=O)[O-])cc1N,outcome,[1],inactive
same,outcome,[2],inactive
same,outcome,[4],inactive
same,outcome,[5],inactive
same,outcome,[6],inactive
same,outcome,[15],inactive
same,outcome,[16],inactive
same,outcome,[7],inactive
same,outcome,[8],inactive
same,outcome,[9],inactive
same,AC50,[11],45.4 µM (active)
same,outcome,[17],inactive
same,outcome,[18],inactive
same,outcome,[12],inactive
same,outcome,[19],inactive
same,outcome,[20],inactive
same,outcome,[14],inactive
CCCC(CC)c1ccccc1 (stereo unspecified),outcome,[1],inactive
same,outcome,[3],inactive
same,outcome,[4],inactive
same,outcome,[5],inactive
same,outcome,[6],inactive
same,outcome,[15],inactive
same,outcome,[16],inactive
same,outcome,[7],inactive
same,outcome,[8],inactive
same,outcome,[9],inactive
same,outcome,[10],inactive
same,AC50,[11],36.2 µM (active)
same,outcome,[18],inactive
same,outcome,[12],inactive
same,AC50,[19],180 µM (active)
same,AC50,[20],164 µM (active)
same,outcome,[13],inactive
O=C(Oc1ccccc1)c1ccccc1C(=O)Oc1ccccc1,outcome,[1],inactive
same,outcome,[3],inactive
same,outcome,[4],inactive
same,outcome,[5],inactive
same,outcome,[6],inactive
same,outcome,[15],inactive
same,outcome,[16],inactive
same,outcome,[7],inactive
same,outcome,[8],inactive
same,outcome,[9],inactive
same,outcome,[10],inactive
same,AC50,[11],24.6 µM (active)
same,outcome,[17],inactive
same,outcome,[12],inactive
same,outcome,[19],inactive
same,outcome,[20],inactive
same,outcome,[13],inactive
same,outcome,[14],inactive
